Broadly, the AC50 is the midpoint of the concentration-response curve, whichever way the signal moves.

The structures appear in SMILES notation. The source made the active and inactive calls. The calls were made as follows: active = hit-call score of the fitted dose curve at least 0.9, where 1 is the maximum; inactive = score below 0.9.

Read-out in assay [1]: Human Leukocyte Antigen - DR isotype (HLADR), HLA-DRA (gene 3122)
Description: BSK_CASM3C_HLADR: BioMAP Diversity Plus: CASM3C Assay for Human Leukocyte Antigen - DR isotype (HLADR) Biomarker Activity (AID 2283043).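 Also: cell-surface HLA-DR protein level quantified by ELISA.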 The conditions noted are these: primary human coronary artery smooth muscle cells; actives raise or lower the signal.

Read-out in assay [2]: Monocyte Chemoattractant Protein-1 (MCP1), CCL2 (gene 6347)
Description: BSK_CASM3C_MCP1: BioMAP Diversity Plus: CASM3C Assay for Monocyte Chemoattractant Protein-1 (MCP1) Biomarker Activity (AID 2283046). The note with it: primary human coronary artery smooth muscle cells; actives raise or lower the signal.

Assay [3] in a line: BSK_CASM3C_Proliferation: Cell Proliferation Assessment in the BioMAP Diversity Plus: CASM3C Assay (AID 2283047).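 Also: sulforhodamine B total protein stain as relative cell number at 560 nm; sub-confluent cells exposed 48 h before staining; fitted both ways against DMSO so gain or loss of cell number.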 The conditions noted are these: primary human coronary artery smooth muscle cells.
Read-out in assay [4]: Tissue Factor, F3 (gene 2152)
Description: BSK_CASM3C_TissueFactor: BioMAP Diversity Plus: CASM3C Assay for Tissue Factor Biomarker Activity (AID 2283052).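 Also: cell surface tissue factor protein level read by ELISA.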 The note with it: primary human coronary artery smooth muscle cells; actives raise or lower the signal.

Read-out in assay [5]: Interferon-gamma inducible Protein 10 (IP10), CXCL10 (gene 3627)
Description: BSK_hDFCGF_IP10: BioMAP Diversity Plus: hDFCGF Assay for Interferon-gamma inducible Protein 10 (IP10) Biomarker Activity (AID 2283053). The note with it: primary human foreskin fibroblasts; actives raise or lower the signal. The procedure, abridged:
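ELISA read-out of IP-10 (CXCL10) from primary human skin fibroblasts, 24 h after compound addition. Gain or loss of signal versus DMSO baseline, bidirectional curve fitting.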

Read-out in assay [6]: Epidermal growth factor receptor (EGFR), EGFR (gene 1956)
Description: BSK_hDFCGF_EGFR: BioMAP Diversity Plus: hDFCGF Assay for Epidermal growth factor receptor (EGFR) Biomarker Activity (AID 2283057). The conditions noted are these: primary human foreskin fibroblasts; actives raise or lower the signal. A digest of the protocol: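 ELISA readout of EGFR on human dermal fibroblasts (primary foreskin cells), 24 h post-dosing; bidirectional curve fit vs DMSO baseline, gain or loss of signal scored.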

Read-out in assay [7]: Interleukin-8 (IL8), CXCL8 (gene 3576)
Description: BSK_hDFCGF_IL8: BioMAP Diversity Plus: hDFCGF Assay for Interleukin-8 (IL8) Biomarker Activity (AID 2283058). The conditions noted are these: primary human foreskin fibroblasts; actives raise or lower the signal. A digest of the protocol: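 IL-8 levels read by ELISA at 24 hours after dosing human skin fibroblast cultures. Parallel SRB staining assessed overt cytotoxicity, and gain or loss of signal was fitted against DMSO control.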

Assay [8] can be described thus: BSK_hDFCGF_Proliferation: Cell Proliferation Assessment in the BioMAP Diversity Plus: hDFCGF Assay (AID 2283059).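 Also: curves fitted for both rise and fall of signal versus DMSO baseline.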 The note with it: primary human foreskin fibroblasts. A digest of the protocol:
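Total protein read at 560 nm after 0.1% SRB staining of TCA-fixed human skin fibroblasts, […]. Activity is fitted in both directions relative to DMSO as baseline.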

The nature of assay [9]: BSK_hDFCGF_SRB: Viability Assessment in the BioMAP Diversity Plus: hDFCGF Assay (AID 2283061).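 Also: cells exposed to compound for 24 h before the read.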 The note with it: primary human foreskin fibroblasts. The procedure, abridged: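 Viability was read as total protein: after 10% TCA fixation, wells were stained with 0.1% sulforhodamine B and read at 560 nm. Primary human foreskin fibroblasts were dosed for 24 h, with bidirectional fitting versus DMSO.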

Read-out in assay [10]: TIMP metallopeptidase inhibitor 1 (TIMP1), TIMP1 (gene 7076)
Description: BSK_hDFCGF_TIMP1: BioMAP Diversity Plus: hDFCGF Assay for TIMP metallopeptidase inhibitor 1 (TIMP1) Biomarker Activity (AID 2283062). The note with it: primary human foreskin fibroblasts; actives raise or lower the signal. The procedure, abridged: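 TIMP-1 measured by ELISA 24 h after chemical dosing of primary human skin fibroblasts, with gain or loss fitted relative to DMSO. Parallel SRB staining (560 nm) monitored overt cytotoxicity.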

Read-out in assay [11]: Monokine induced gamma interferon (MIG), CXCL9 (gene 4283)
Description: BSK_hDFCGF_MIG: BioMAP Diversity Plus: hDFCGF Assay for Monokine induced gamma interferon (MIG) Biomarker Activity (AID 2283063). The note with it: primary human foreskin fibroblasts; actives raise or lower the signal. A digest of the protocol:
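Human primary foreskin fibroblasts in the hDFCGF system, exposed to test chemical for 24 h; MIG measured by ELISA. Bidirectional curve fitting against DMSO negative control as activity baseline.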

Read-out in assay [12]: Matrix Metallopeptidase 1 (MMP1), MMP1 (gene 4312)
Description: BSK_hDFCGF_MMP1: BioMAP Diversity Plus: hDFCGF Assay for Matrix Metallopeptidase 1 (MMP1) Biomarker Activity (AID 2283064). The note with it: primary human foreskin fibroblasts; actives raise or lower the signal. The procedure, abridged: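 MMP1 levels quantified by ELISA 24 h after dosing human dermal fibroblast cultures, with parallel SRB total-protein staining for overt cytotoxicity. Data fitted in both directions against DMSO baseline.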

Read-out in assay [13]: Vascular cell adhesion molecule 1 (VCAM1), VCAM1 (gene 7412)
Description: BSK_hDFCGF_VCAM1: BioMAP Diversity Plus: hDFCGF Assay for Vascular cell adhesion molecule 1 (VCAM1) Biomarker Activity (AID 2283065).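 As to AC50: VCAM-1 protein level quantified by ELISA after 24 h chemical exposure.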 The note with it: primary human foreskin fibroblasts; actives raise or lower the signal. The procedure, abridged: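 ELISA readout of VCAM-1 on human dermal fibroblast primary cultures, 24 h after chemical exposure. Gain or loss of signal fitted in both directions against DMSO baseline.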

Read-out in assay [14]: Plasminogen activator inhibitor-1 (PAI1), SERPINE1 (gene 5054)
Description: BSK_hDFCGF_PAI1: BioMAP Diversity Plus: hDFCGF Assay for Plasminogen activator inhibitor-1 (PAI1) Biomarker Activity (AID 2283066). The conditions noted are these: primary human foreskin fibroblasts; actives raise or lower the signal. A digest of the protocol: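 ELISA readout of PAI-1 from primary human skin fibroblast cultures, 24 h after compound addition. Gain or loss of signal was fitted bidirectionally against DMSO baseline.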

Read-out in assay [15]: Interferon-gamma inducible Protein 10 (IP10), CXCL10 (gene 3627)
Description: BSK_KF3CT_IP10: BioMAP Diversity Plus: KF3CT Assay for Interferon-gamma inducible Protein 10 (IP10) Biomarker Activity (AID 2283068). The note with it: primary human keratinocytes with fibroblasts; actives raise or lower the signal. A digest of the protocol: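 Human keratinocyte plus foreskin fibroblast primary co-culture exposed to test chemical for 24 h; IP-10 measured by ELISA. Concentration-response fitted bidirectionally against DMSO control as baseline.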

Read-out in assay [16]: Transforming growth factor beta 1 (TGFb1), TGFB1 (gene 7040)
Description: BSK_KF3CT_TGFb1: BioMAP Diversity Plus: KF3CT Assay for Transforming growth factor beta 1 (TGFb1) Biomarker Activity (AID 2283072). The conditions noted are these: primary human keratinocytes with fibroblasts; actives raise or lower the signal. A digest of the protocol: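 Read-out: ELISA for TGF-b1 in keratinocyte/foreskin fibroblast human skin co-culture, 24 h after dosing; bidirectional curve fit vs DMSO baseline; gain or loss of signal scored.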

Read-out in assay [17]: urokinase plasminogen activator (uPA), PLAU (gene 5328)
Description: BSK_KF3CT_uPA: BioMAP Diversity Plus: KF3CT Assay for urokinase plasminogen activator (uPA) Biomarker Activity (AID 2283075). The conditions noted are these: primary human keratinocytes with fibroblasts; actives raise or lower the signal. The procedure, abridged: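 ELISA read-out of uPA 24 h after dosing human skin keratinocytes co-cultured with foreskin fibroblasts. Signal change fitted both ways relative to DMSO; sulforhodamine B on parallel cultures marks overt cytotoxicity.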

Read-out in assay [18]: CD40, CD40 (gene 958)
Description: BSK_LPS_CD40: BioMAP Diversity Plus: LPS Assay for CD40 Biomarker Activity (AID 2283076). The conditions noted are these: primary human HUVEC with PBMC; actives raise or lower the signal. The procedure, abridged:
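In the LPS system of human endothelial cells with peripheral blood mononuclear cells, CD40 levels were read by ELISA 24 h post-treatment. Signal changes in either direction were fitted against the DMSO baseline, with parallel SRB protein staining.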

The nature of assay [19]: BSK_LPS_SRB: Viability Assessment in the BioMAP Diversity Plus: LPS Assay (AID 2283079).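 Also: total protein by sulforhodamine B absorbance as a cytotoxicity measure; measured one day after compound addition.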 The conditions noted are these: primary human HUVEC with PBMC. The procedure, abridged:
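SRB viability endpoint: cells fixed with 10% TCA, stained with 0.1% SRB, read at 560 nm, 24 h post-dose. HUVEC/PBMC co-culture; signal change in either direction scored relative to DMSO.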

Read-out in assay [20]: Macrophage colony-stimulating factor (MCSF), CSF1 (gene 1435)
Description: BSK_LPS_MCSF: BioMAP Diversity Plus: LPS Assay for Macrophage colony-stimulating factor (MCSF) Biomarker Activity (AID 2283083). The conditions noted are these: primary human HUVEC with PBMC; actives raise or lower the signal. A digest of the protocol: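 Bidirectional fitting against DMSO was applied to M-CSF levels read by ELISA at 24 h post-dose. The system pairs human umbilical vein endothelium with peripheral blood mononuclear cells; parallel SRB staining tracked cytotoxicity.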

`CC(C)(C)C(=O)CCl`: the AC50 in [1] was 4.45 µM (active); in assay [3], 20 µM (active); in [13], 12.2 µM (active); in assay [14] it was 0.405 µM (active); in assay [18], 28.7 µM (active); in [20], 30.4 µM (active). The outcome in [2], in assay [4], in assay [5], in assay [6], in assay [7] and in [8] was inactive. The result in assay [9], in [10], in assay [11], in assay [12], in assay [15] and in [16] was inactive. Besides, the result in assay [17] and in assay [19] was inactive.
For `c1ccc(Nc2ccc3ccccc3c2)cc1`, the outcome in assay [1], in assay [2], in assay [4], in assay [6], in assay [7] and in assay [11] was inactive. Further, the result in assay [18], in [19] and in [20] was inactive. Besides, the AC50 in [3] is 31.7 µM (active); in [5] it was 36.2 µM (active); in assay [8], 34.9 µM (active); in assay [9], 30.6 µM (active); in [10], 31.5 µM (active); in assay [12], 33.3 µM (active). In addition, the AC50 in assay [13] was 30.1 µM (active); in [14], 29.3 µM (active); in assay [15], 36.3 µM (active); in assay [16] it was 26.6 µM (active); in assay [17] it was 30.7 µM (active).
For `O=S(=O)(c1ccccc1)c1ccccc1`, the outcome in [1], in assay [2], in assay [3], in [4], in assay [5] and in assay [6] was inactive. Further, the outcome in [7], in [8], in [9], in assay [10], in [11] and in [12] was inactive. The outcome in assay [13], in [14], in assay [15], in assay [16], in [17] and in assay [18] was inactive. Also, the outcome in assay [19] and in assay [20] was inactive.
For the compound `COC(C)(C)CCC[C@H](C)C/C=C/C(C)=C/C(=O)OC(C)C`, the AC50 is 20 µM (active) in assay [1]; 17.2 µM (active) in [3]; 20 µM (active) in [4]; 33.7 µM (active) in assay [5]; 31.2 µM (active) in [8]; 30.7 µM (active) in [9]. For the same compound, the AC50 is 29.8 µM (active) in assay [10]; 33.2 µM (active) in [11]; 32.5 µM (active) in assay [12]; 25 µM (active) in assay [13]; 28.4 µM (active) in assay [14]; 33.6 µM (active) in assay [15]. In addition, the AC50 in [16] was 15.3 µM (active); in [18] it was 20 µM (active); in assay [19] it was 29.5 µM (active); in assay [20], 20.5 µM (active). The outcome in assay [2], in assay [6], in [7] and in [17] was inactive.

Source of the values: PubChem BioAssay (EPA / NIEHS).
